The nature of assay [1]: Nuclear factor erythroid 2-related factor 2/antioxidant responsive element (Nrf2/ARE) small molecule agonists: qHTS cell viability counter screen in human keratinocytes (AID 1919968; active = well fitted curve in the direction sought with a large enough effect in the repeat runs; an effect the other way counts as inactive or inconclusive; note: nearly all actives have a fitted effect of over 55% in size; note: potency is the fitted concentration of half-maximal effect). The essentials:
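Cells of the KeratinoSens line were plated at 1,500 per well and left for 5 h before compound transfer from DMSO stocks. After a 23 h incubation (37 C, 5% CO2), CellTiter-Fluor was added. Signal was taken as fluorescence intensity 1 h later.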

Assay [2] can be described thus: Nuclear factor erythroid 2-related factor 2/antioxidant responsive element (Nrf2/ARE) small molecule agonists: luciferase reporter gene qHTS assay in human keratinocytes (AID 1919969). Note: nearly all actives have a fitted effect of over 35% in size. Note: potency is the fitted concentration of half-maximal effect. On the technique in general: In a reporter assay the amount or activity of a reporter protein is the signal.
In assay [3] the target is Gonadotropin-releasing hormone receptor (Homo sapiens) (UniProt P30968). In words: Human gonadotropin-releasing hormone receptor (GnRHR) small molecule agonists, calcium flux assay in GnRHR-HEK293 cells (AID 1920063). Note: nearly all actives have a fitted effect of over 35% in size. The essentials:
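Compounds dissolved in DMSO are pin-transferred onto dye-loaded GnRHR-HEK293 cells, which were seeded 18 h before at 37 C/5% CO2. Calcium signal is read as fluorescence intensity at 1 s intervals for 3 min.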
A general note: Calcium assays in cells follow changes in intracellular calcium, usually with a dye or a luminescent sensor.

Assay [4] addresses KiSS-1 receptor (Homo sapiens) (UniProt Q969F8). Kind of assay: Human kisspeptin (KISS1R) small molecule agonists, calcium flux assay in KISS1R-HEK293 cells (AID 1920064; active = well fitted curve in the direction sought with a large enough effect in the repeat runs; an effect the other way counts as inactive or inconclusive). In outline: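 Cell line: HEK293, stable human KISS1R. Dye loading 1 h at 37 C after 18 h culture. Read: kinetic fluorescence, 480/540 nm, 3 min at 1 s intervals.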
The nature of assay [5]: G protein-coupled receptor (GPCR) small molecule agonists, calcium flux assay: HEK293 wild type cell line counter screen (AID 1920065). The essentials:
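Tox21 10K compounds, 15 concentrations each in triplicate, pin-transferred in DMSO onto dye-loaded cells; kinetic read at 480/540 nm for 3 min, 1 s intervals.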

Assay [6] is described as follows: p53 small molecule agonists, cell-based qHTS assay with rat liver microsomes (AID 1963578). The essentials:
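p53RE-bla cells were exposed to compounds together with rat liver microsomes (0.5 mg/mL final) and NADPH (0.5 mg/mL final) for 16 h at 37 C, then read by LiveBLAzer beta-lactamase fluorescence after 2 h at room temperature.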

Assay [7] is described as follows: p53 small molecule agonists, cell-based qHTS assay with rat liver microsomes: qHTS cell viability counter screen (AID 1963580). Note: nearly all actives have a fitted effect of over 45% in size. Note: potency is the fitted concentration of half-maximal effect. In outline:
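Luminescent ATP readout (CellTiter-Glo, 30 min at room temperature) reports viability of p53RE-bla HCT-116 cells after 16 h at 37 C with test compounds under metabolic activation by rat liver microsomes and NADPH at 0.5 mg/mL final each.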
(In qHTS, concentration-response curves come from the screen itself.)

Assay [8] is described as follows: p53 small molecule agonists, cell-based qHTS assay: qHTS cell viability counter screen (AID 1963581). Note: nearly all actives have a fitted effect of over 45% in size. Note: potency is the fitted concentration of half-maximal effect. In outline: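 ATP content measured by luminescence in HCT-116 p53RE-bla cells treated 16 h at 37 C, same wells as the reporter screen.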
The target in assay [9] is 5-hydroxytryptamine receptor 2A (Homo sapiens) (UniProt P28223). In words: 5-hydroxytryptamine receptor 2A (HTR2A) small molecule antagonists, cell-based qHTS assay (AID 1963586). Note: nearly all actives have a fitted effect of over 45% in size. In outline:
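CHO cells stably expressing human HTR2A were plated for 18 h at 37 C, then loaded with calcium dye for 1 h. Compounds were preincubated 5 min at room temperature before DOI (4 nM solution) was added. Kinetic fluorescence was read for 3 min.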

For assay [10] the target is unchanged. Kind of assay: 5-hydroxytryptamine receptor 2A (HTR2A) small molecule agonists, cell-based qHTS assay (AID 1963587). Note: nearly all actives have a fitted effect of over 30% in size. In outline: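 HTR2A-CHO cells, plated 18 h at 37 C/5% CO2, dye-loaded 1 h at 37 C; compounds in DMSO added by pin tool (agonist mode). Intracellular calcium flux read as kinetic fluorescence on FDSS over 2 min at 1 s intervals.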
Assay [11] deals with Muscarinic acetylcholine receptor M1 (Homo sapiens) (UniProt P11229). Kind of assay: Cholinergic receptor muscarinic 1 (CHRM1) small molecule antagonists, cell-based qHTS assay (AID 1963588). Note: nearly all actives have a fitted effect of over 40% in size. In outline: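 Compounds were tested at 15 concentrations in three independent runs. Dye-loaded CHRM1-CHO cells were exposed 5 min at room temperature before stimulation by acetylcholine added at 50nM. Intracellular calcium was read kinetically on FDSS for 3 min.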

The target is the same in assay [12]. In words: Cholinergic receptor muscarinic 1 (CHRM1) small molecule agonists, cell-based qHTS assay (AID 1963589). Note: nearly all actives have a fitted effect of over 35% in size. In outline:
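Homogeneous fluorescence calcium flux, agonist mode. Human M1-expressing CHO cells; compound dosed at 15 concentrations, three independent runs; signal sampled every 1 sec.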

Assay [13] concerns the target Beta-2 adrenergic receptor (Homo sapiens) (UniProt P07550). In words: Adrenergic beta2 receptor (ADRB2) small molecule antagonists, cell-based qHTS assay (AID 1963592). Note: series mostly up to about 92 µM; nearly all actives have a fitted effect of over 50% in size. In outline: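 Assay format: CHO-ADRB2 cells, 18-20hr seeding at 37C/5% CO2, then compound plus 1nM isoproterenol agonist mix for 0.5hr RT. Homogeneous time-resolved fluorescence cAMP detection after 1hr, expressed as 665/615 nm ratio.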

Assay [14] shares this target. In words: Adrenergic beta2 receptor (ADRB2) small molecule agonists, cell-based qHTS assay (AID 1963593).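 Note: CHO cells stably overexpressing human ADRB2.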 The essentials: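 CHO cells stably over-expressing ADRB2 were plated overnight at 37C, then dosed with compounds plus a stimulation mix containing 100uM IBMX and 25uM Ro-20-1724 for 0.5hr at room temperature. cAMP was measured by HTRF competition, 1hr.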
The target in assay [15] is D(2) dopamine receptor (Homo sapiens) (UniProt P14416). Kind of assay: Dopamine D2 receptor (DRD2) small molecule agonists, cell-based qHTS assay (AID 1963594). Note: nearly all actives have a fitted effect of over 35% in size. In outline: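 HEK293 cells stably expressing DRD2 were cultured 24 h at 37 C, then given Ro20-1724 (0.1 mM final) and compounds for 10 min at room temperature. NKH477 (200nM) was then added for 30 min. cAMP was read by HTRF.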

Assay [16] has the same target. In words: Dopamine D2 receptor (DRD2) small molecule antagonists, cell-based qHTS assay (AID 1963595; active = well fitted inhibition curve with a large enough effect in the signal ratio in the repeat runs, with a control signal flat; the % refers to the signal ratio). The essentials: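 Readout: HTRF cAMP, cAMP-d2 competing with cellular cAMP for anti-cAMP cryptate, read after 1 h. Cells: DRD2-HEK293. Conditions: 0.1 mM Ro20-1724, 12 nM quinpirole, 200 nM NKH477, 30 min RT.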
Assay [17] in a line: p53 small molecule agonists, cell-based qHTS assay with human liver microsomes: qHTS cell viability counter screen (AID 1963579). Note: nearly all actives have a fitted effect of over 45% in size. In outline: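 p53RE-bla cells (4,000/well) were pre-incubated 5 h at 37 C, then given compounds in DMSO plus human liver microsomes (0.5 mg/mL final) and NADPH (0.5 mg/mL final) for 16 h at 37 C. Viability was read by CellTiter-Glo luminescence.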

Assay [18] can be described thus: cAMP Responsive Elements (CRE) small molecule agonists, cell-based qHTS assay (AID 1963590). In outline: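 HEK 293T cells stably bearing CRE-bla were plated at 2,000 cells per well and rested 18 h. Compounds, positive controls or DMSO were added for 3 h at 37 C. LiveBLAzer B/G substrate was then loaded for 2 h at room temperature.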
Assay [19] is described as follows: cAMP Responsive Elements (CRE) small molecule antagonists, cell-based qHTS assay (AID 1963591; active = well fitted inhibition curve with a large enough effect in the signal ratio in the repeat runs, not every such curve was filed as active; the % refers to the signal ratio). The essentials:
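First, CRE-bla HEK293T cells settled 18 h at 37 C. Next, compound and 0.25 uM final NKH477 were applied for 3 h. Last, LiveBLAzer B/G substrate was loaded for 2 h at room temperature.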

Where “and” joins values, the source holds several entries; their conditions need not be identical. Equal values may be shown once. Records with an inconclusive call do not appear. Calls of active or inactive are those of the source. Unless noted, calls come from the whole dose curve.

Muscarinic acetylcholine receptor M1 (Homo sapiens), sequence (P11229 whole entry, looked up): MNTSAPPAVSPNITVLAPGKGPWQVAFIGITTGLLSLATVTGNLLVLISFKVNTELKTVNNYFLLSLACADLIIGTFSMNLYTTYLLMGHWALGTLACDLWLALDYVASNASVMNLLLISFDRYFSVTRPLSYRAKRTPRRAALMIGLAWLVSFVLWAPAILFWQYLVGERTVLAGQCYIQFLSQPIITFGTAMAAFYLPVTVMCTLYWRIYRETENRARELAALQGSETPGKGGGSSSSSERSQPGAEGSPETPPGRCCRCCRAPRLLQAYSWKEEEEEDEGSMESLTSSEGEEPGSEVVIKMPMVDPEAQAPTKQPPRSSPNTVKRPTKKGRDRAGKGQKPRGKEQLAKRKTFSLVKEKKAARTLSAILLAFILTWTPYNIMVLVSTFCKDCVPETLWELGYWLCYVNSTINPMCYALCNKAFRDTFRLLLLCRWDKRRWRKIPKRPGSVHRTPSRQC
KiSS-1 receptor (Homo sapiens), sequence (Q969F8 whole entry, looked up): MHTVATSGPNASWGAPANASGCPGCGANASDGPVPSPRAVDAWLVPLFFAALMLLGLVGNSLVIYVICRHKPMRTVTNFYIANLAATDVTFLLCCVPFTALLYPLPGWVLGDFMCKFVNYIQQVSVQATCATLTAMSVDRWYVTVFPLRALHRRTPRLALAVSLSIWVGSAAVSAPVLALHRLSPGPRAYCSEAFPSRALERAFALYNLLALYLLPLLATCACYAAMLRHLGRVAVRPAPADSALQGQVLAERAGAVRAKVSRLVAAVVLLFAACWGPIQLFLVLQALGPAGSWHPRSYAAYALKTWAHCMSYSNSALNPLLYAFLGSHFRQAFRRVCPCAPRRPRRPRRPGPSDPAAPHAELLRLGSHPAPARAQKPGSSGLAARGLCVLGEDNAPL
D(2) dopamine receptor (Homo sapiens), sequence (P14416 whole entry, looked up): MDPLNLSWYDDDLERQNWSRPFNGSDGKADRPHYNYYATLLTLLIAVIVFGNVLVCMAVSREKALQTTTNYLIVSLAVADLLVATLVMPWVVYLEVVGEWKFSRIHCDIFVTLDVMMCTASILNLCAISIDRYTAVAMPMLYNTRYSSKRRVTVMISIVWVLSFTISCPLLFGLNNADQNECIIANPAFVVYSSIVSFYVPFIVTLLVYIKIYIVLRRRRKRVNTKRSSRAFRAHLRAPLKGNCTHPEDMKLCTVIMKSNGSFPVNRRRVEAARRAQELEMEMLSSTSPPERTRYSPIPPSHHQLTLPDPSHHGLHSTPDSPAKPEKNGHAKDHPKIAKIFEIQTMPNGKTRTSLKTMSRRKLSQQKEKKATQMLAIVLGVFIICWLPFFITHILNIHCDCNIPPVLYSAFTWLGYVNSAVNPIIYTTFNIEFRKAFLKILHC
Gonadotropin-releasing hormone receptor (Homo sapiens), sequence (P30968 whole entry, looked up): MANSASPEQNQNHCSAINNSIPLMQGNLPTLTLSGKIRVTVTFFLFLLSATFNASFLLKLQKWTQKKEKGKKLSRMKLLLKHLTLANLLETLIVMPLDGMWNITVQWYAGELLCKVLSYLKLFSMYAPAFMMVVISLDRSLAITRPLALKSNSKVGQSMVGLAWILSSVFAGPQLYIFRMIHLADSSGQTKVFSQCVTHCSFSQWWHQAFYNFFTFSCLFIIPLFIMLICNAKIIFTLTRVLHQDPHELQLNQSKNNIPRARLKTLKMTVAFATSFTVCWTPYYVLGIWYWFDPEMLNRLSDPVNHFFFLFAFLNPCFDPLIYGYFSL
Beta-2 adrenergic receptor (Homo sapiens), sequence (P07550 whole entry, looked up): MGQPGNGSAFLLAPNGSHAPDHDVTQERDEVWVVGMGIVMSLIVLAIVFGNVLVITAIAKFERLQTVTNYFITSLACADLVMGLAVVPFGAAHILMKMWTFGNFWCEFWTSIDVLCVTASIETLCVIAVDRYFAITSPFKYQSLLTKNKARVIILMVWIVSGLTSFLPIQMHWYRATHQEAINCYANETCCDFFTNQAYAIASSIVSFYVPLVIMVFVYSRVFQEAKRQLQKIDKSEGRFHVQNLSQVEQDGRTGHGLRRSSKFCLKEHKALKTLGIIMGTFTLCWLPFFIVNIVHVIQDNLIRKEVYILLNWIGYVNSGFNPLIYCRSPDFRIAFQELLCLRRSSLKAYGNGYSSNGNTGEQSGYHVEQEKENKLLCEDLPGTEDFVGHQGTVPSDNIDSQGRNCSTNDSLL
5-hydroxytryptamine receptor 2A (Homo sapiens), sequence (P28223 whole entry, looked up): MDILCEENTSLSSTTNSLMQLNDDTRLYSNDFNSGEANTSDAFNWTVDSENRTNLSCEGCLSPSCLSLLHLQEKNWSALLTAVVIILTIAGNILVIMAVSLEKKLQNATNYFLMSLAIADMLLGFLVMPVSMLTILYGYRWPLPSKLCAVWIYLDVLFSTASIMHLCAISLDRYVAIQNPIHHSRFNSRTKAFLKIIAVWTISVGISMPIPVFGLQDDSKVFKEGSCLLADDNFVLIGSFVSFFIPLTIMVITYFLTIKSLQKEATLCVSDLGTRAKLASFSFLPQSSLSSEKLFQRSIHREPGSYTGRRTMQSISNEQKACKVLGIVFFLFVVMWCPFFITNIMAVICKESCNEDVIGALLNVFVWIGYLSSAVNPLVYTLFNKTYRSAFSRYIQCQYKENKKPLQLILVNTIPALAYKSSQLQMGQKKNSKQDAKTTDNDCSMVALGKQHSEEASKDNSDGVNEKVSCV

Turning to `CCC[CH2][Sn]([Cl])([Cl])[CH2]CCC`, the Potency was 1.23 µM (active) and 2.17 µM (active) in [1]; 492 nM (active) and 969 nM (active) in assay [2]; 18.5 µM (active) and 45.8 µM (active) in [7]; 3.28 µM (active) and 4.08 µM (active) in assay [8]. Also, the Potency entry in [3], in assay [4], in assay [5], in assay [6], in assay [9] and in assay [10] was “inactive” throughout. Also, the Potency result in assay [11], in assay [12], in assay [13], in assay [14], in assay [15] and in assay [16] was “inactive” in each case.

Turning to `CC(Cl)(Cl)C(=O)O`, the Potency entry in assay [1], in [2], in [3], in [4], in [5] and in assay [17] was “inactive” each time. The Potency result in assay [7], in [8], in assay [9], in assay [10], in assay [11] and in assay [12] was “inactive” each time. For the same compound, the Potency entry in [18], in [19], in [13], in assay [14], in assay [15] and in [16] was “inactive” in each case.

With `CC[n+]1ccccc1`, the Potency entry in [1], in assay [2], in [3], in assay [4], in [5] and in assay [17] was “inactive” in each case. Moreover, the Potency entry in assay [7], in [8], in assay [9], in assay [10], in assay [11] and in assay [12] was “inactive” each time. The Potency result in assay [18], in assay [19], in [13], in assay [14] and in assay [15] was “inactive” each time.

Turning to `Nc1ncn[nH]1`, the Potency result in [1], in assay [2], in assay [3], in [4], in assay [5] and in [17] was “inactive” in each case. The Potency entry in assay [7], in assay [8], in [9], in assay [10], in assay [11] and in [12] was “inactive” throughout. The Potency result in [18], in assay [19], in assay [13], in assay [14], in assay [15] and in [16] was “inactive” each time.

As for `CCCC[N+]1(C)CCCCC1`, the Potency result in assay [1], in [2], in assay [3], in assay [4], in assay [5] and in assay [17] was “inactive” in each case. For the same compound, the Potency entry in [7], in assay [8], in [9], in assay [10], in assay [11] and in assay [12] was “inactive” in each case. Also, the Potency entry in [18], in assay [19], in assay [13], in [14], in assay [15] and in assay [16] was “inactive” throughout.

Consider `Nc1c(Cl)cc([N+](=O)[O-])cc1Cl`, for which the Potency entry in [1], in [2], in assay [3], in assay [4], in assay [5] and in [17] was “inactive” each time. The Potency result in assay [7], in [8], in [9], in assay [10], in assay [11] and in assay [12] was “inactive” each time. In addition, the Potency result in assay [18], in assay [19], in assay [13], in [14], in assay [15] and in [16] was “inactive” each time.

As to `CN1C(=O)CCS(=O)(=O)C1c1ccc(Cl)cc1` (configuration not stated), the Potency result in assay [1], in [2], in [3], in [4], in [5] and in assay [17] was “inactive” each time. For the same compound, the Potency entry in [7], in assay [8], in [9], in assay [10], in [11] and in assay [12] was “inactive” each time. Further, the Potency result in [18], in [19], in assay [13], in assay [14] and in assay [15] was “inactive” throughout.

The values above are taken from PubChem BioAssay (Tox21).
